# Inconclusive results are not listed. A call without a number means that no potency is given here. Activity calls are given as the source filed them. Unless noted, the call rests on the fitted dose curve; in most records, active means well fitted curve in the direction sought with a large enough effect; inconclusive means small, poorly fitted or top-dose-only effect, or another doubt; inactive means no such curve, though single readings can be large; an effect the other way counts as inactive or inconclusive.
# Assays:
# [1] = Cytotoxicity counterscreen for inhibitors of SARS-CoV-2 cell entry (AID 1645845; calls by dose curve; further: nearly all actives have a fitted effect of over 50% in size); details: cell viability (SARS-CoV-2 entry assay cells); series mostly up to 57.1 µM
# How it was run: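 Counterscreen run in the same HEK293-ACE2 line as the pseudotyped-particle entry assay, without particles. Viability after 48 h at 37 C was read as ATP luminescence, scaled between cell-containing and cell-free wells.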
# [2] = Primary qHTS to identify inhibitors of SARS-CoV-2 cell entry (AID 1645846; calls by dose curve; further: nearly all actives have a fitted effect of over 45% in size); details: SARS-CoV-2 pseudovirus cell entry assay, luminescence; activity change, negative = inhibition: at 57.1 µM (top of the series) unless noted; series mostly up to 57.1 µM
# How it was run: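 HEK293 cells stably expressing human ACE2, pre-treated 1 h with compound, then infected with MLV particles pseudotyped with Wuhan-Hu-1 spike (C-terminal 19-aa truncation). Luciferase luminescence after 48 h at 37 °C, normalised to spike PP and bald PP.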
# [3] = Primary qHTS for inhibitors of nuclear receptor binding SET domain protein 2 (NSD2) in an isogenic RCH-ACV NSD2 p.E1099K mutant (9B) (AID 1645876); details: RCH-ACV NSD2 E1099K (9B) viability, CellTiter-Glo, 72 h; series mostly up to 44.9 µM; further: nearly all actives have a fitted effect of over 70% in size
# Papain (Carica papaya) = Papain (Carica papaya) (UniProt P00784); test: Primary qHTS assay for inhibitors of the protease papain (AID 1645873); details: papain Z-FR-AMC cleavage, AMC fluorescence; series mostly up to 49.8 µM;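 further: papain turnover of Z-FR-AMC read as the AMC fluorescence gain over 10 min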
# Chain of Papain (Carica papaya) (P00784 whole entry, looked up, the tested form may be a part): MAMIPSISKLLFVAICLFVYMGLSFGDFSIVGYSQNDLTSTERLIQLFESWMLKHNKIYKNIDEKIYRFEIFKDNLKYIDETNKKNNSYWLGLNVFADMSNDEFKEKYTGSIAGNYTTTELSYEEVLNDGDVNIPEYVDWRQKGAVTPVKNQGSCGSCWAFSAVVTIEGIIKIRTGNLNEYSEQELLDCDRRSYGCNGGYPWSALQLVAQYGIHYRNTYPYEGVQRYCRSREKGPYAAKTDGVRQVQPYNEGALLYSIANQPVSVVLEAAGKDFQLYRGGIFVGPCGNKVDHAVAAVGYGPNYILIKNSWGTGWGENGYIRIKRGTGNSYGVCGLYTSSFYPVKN
# [4] = Primary qHTS for inhibitors of nuclear receptor binding SET domain protein 2 (NSD2) in an RCH-ACV wild type WT cells (2C) (AID 1645877); details: RCH-ACV (leukaemia line) NSD2 WT (2C) viability, CellTiter-Glo, 72 h; series mostly up to 44.9 µM; further: nearly all actives have a fitted effect of over 70% in size
# [5] = target: Rap guanine nucleotide exchange factor 3 (Homo sapiens) (UniProt O95398); test: Confirmatory qHTS for antagonist of cAMP-regulated guanine nucleotide exchange factor 3 (EPAC1) (AID 1645880); details: EPAC1 Rap1B-BODIPY-GDP exchange, fluorescence; series mostly up to 115 µM; further: nearly all actives have a fitted effect of over 55% in size
# Chain of Rap guanine nucleotide exchange factor 3 (Homo sapiens) (O95398 whole entry, looked up): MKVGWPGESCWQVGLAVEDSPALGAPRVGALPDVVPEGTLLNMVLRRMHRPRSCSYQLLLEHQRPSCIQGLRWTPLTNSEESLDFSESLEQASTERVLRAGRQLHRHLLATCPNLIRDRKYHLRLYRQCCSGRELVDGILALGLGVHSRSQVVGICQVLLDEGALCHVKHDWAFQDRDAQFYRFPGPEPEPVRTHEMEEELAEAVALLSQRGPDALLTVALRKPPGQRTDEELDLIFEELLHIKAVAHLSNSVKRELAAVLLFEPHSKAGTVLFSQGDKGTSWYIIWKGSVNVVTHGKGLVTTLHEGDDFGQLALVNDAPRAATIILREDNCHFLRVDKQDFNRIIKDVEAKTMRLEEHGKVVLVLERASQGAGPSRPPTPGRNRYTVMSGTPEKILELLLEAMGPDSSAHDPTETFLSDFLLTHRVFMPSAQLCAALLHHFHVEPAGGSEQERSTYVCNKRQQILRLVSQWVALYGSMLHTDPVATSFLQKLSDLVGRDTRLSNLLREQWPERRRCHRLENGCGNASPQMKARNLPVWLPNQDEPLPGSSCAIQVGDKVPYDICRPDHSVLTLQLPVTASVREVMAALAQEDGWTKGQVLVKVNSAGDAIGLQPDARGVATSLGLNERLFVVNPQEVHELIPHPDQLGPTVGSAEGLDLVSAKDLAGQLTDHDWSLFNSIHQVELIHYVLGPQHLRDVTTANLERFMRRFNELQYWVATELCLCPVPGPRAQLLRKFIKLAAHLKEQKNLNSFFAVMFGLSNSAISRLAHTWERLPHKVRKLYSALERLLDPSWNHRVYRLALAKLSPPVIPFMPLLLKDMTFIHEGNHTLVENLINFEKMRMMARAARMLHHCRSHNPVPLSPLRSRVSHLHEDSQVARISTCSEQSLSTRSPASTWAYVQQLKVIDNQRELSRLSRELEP
# How it was run: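 Released BODIPY-GDP fluoresces less than Rap1-bound BODIPY-GDP; the signal is followed at 480/540 nm at 5-min intervals over 30 min, after 5 min at room temperature. Reactions contain 100 nM EPAC1, 250 nM RAP1B-BODIPY-GDP and 50 uM GDP; results are normalized to ATA and DMSO.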
# [6] = target: N-terminal Xaa-Pro-Lys N-methyltransferase 1 (Homo sapiens) (UniProt Q9BV86); test: Confirmatory qHTS for Inhibitors of N-terminal methyltransferase 1 (NTMT1): MTaseGlo Assay (AID 1645874); details: NTMT1 enzyme, MTase-Glo SAH luminescence; series mostly up to 100 µM;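 further: luminescence from SAH made as NTMT1 methylates SPKRIA peptide using SAM; nearly all actives have a fitted effect of over 65% in size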
# Chain of N-terminal Xaa-Pro-Lys N-methyltransferase 1 (Homo sapiens) (Q9BV86 whole entry, looked up): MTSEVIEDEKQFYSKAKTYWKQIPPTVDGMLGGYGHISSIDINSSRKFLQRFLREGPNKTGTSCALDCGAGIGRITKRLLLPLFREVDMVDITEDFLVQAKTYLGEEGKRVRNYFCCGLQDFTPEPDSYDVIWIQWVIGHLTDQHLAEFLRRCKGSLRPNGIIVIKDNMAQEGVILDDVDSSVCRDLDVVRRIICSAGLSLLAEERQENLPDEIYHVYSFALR
# How it was run: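 Room-temperature NTMT1 reaction, 30 min, with 100 uM SAM and 1 uM SPKRIA substrate; enzyme 125 nM. Read-out: MTase-Glo luminescence, normalized to no-enzyme and DMSO controls.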
smiles,measurement,setting,value
C/C(O)=C(\C#N)C(=O)Nc1cc(Br)ccc1Br,outcome,[1],inactive
same,"activity change, negative = inhibition",[2],-10.6%
same,Potency,[3],inactive
CC(C)(O)[C@@H]1C2OC(=O)[C@@H]1[C@]1(O)C[C@H]3O[C@]34C(=O)O[C@H]2[C@]14C (tested in a mixture with another compound),Potency,Papain (Carica papaya),inactive
[Cl-].[Cl][Pt].[NH2-].[NH2-].c1ccncc1,Potency,Papain (Carica papaya),inactive
COc1cc2c(cc1OC)[C@@]13CCN4CC5=CCO[C@H]6CC(=O)N2[C@H]1[C@H]6[C@H]5C[C@H]43,outcome,[1],inactive
same,"activity change, negative = inhibition",[2],-18.2%
same,Potency,[3],inactive
same,Potency,[4],inactive
O=c1[nH]cc(N(CCCl)CCCl)c(=O)[nH]1,outcome,[1],inactive
same,"activity change, negative = inhibition",[2],-21% [at 114 µM]
same,outcome,[5],inactive
N=C(N)c1ccc(CS(=O)(=O)F)cc1,Potency,Papain (Carica papaya),inactive
O=C1/C(=C/c2ccccc2)C[C@@]2(O)[C@H]3Cc4ccc(O)c5c4[C@@]2(CCN3CC2CC2)[C@H]1O5,Potency,Papain (Carica papaya),inactive
C[N+]1(C)CCOC(O)(c2ccc(-c3ccc(C4(O)C[N+](C)(C)CCO4)cc3)cc2)C1 (stereo unspecified),Potency,Papain (Carica papaya),inactive
C[N+](C)(C)CC#CCOC(=O)Nc1cccc(Cl)c1,Potency,Papain (Carica papaya),inactive
CN(N=O)c1cc(O)ccc1O,Potency,Papain (Carica papaya),inactive
Clc1cc(I)cc(Cl)c1NC1=NCCN1,Potency,Papain (Carica papaya),inactive
NCCCP(=O)(O)O,Potency,Papain (Carica papaya),inactive
O=C1C[C@@H]2OCC=C3CN4CC[C@]56c7ccccc7N1[C@H]5[C@H]2[C@H]3C[C@H]46,outcome,[1],inactive
same,Potency,[3],inactive
same,Potency,[4],inactive
Oc1ccc2c3c1O[C@H]1[C@@H](O)CC[C@@]4(O)[C@@H](C2)N(CC2CCC2)CC[C@]314,outcome,[1],inactive
same,"activity change, negative = inhibition",[2],1.55%
CO[C@H]1CC=C2CCN3CCC4=C(CC(=O)OC4)[C@]23C1,Potency,Papain (Carica papaya),inactive
Clc1ccc(N2C[C@H]3CC[C@@H](C2)N3)nn1,Potency,[3],inactive
NC(N)=Nc1ccc2[nH]c3c(c2c1)C[C@@]1(O)[C@H]2Cc4ccc(O)c5c4[C@@]1(CCN2CC1CC1)[C@H]3O5,Potency,Papain (Carica papaya),inactive
same,Potency,[6],inactive
CCC(C)(OC(C)=O)C(=O)O[C@H]1[C@H](OC(C)=O)C[C@@H]2[C@@](C)([C@@H]3C[C@H]4C=CO[C@H]4O3)[C@H](C)C[C@H](OC(C)=O)[C@@]2(COC(C)=O)[C@@]12CO2 (stereo partly specified),Potency,[3],inactive
CN(C(=O)Cc1ccccc1)C(CN1CCCC1)c1ccccc1 (stereo unspecified),Potency,[3],inactive
same,Potency,[4],inactive
C[C@@]1(C(=O)O)CC[C@]2(C)CC[C@]3(C)C4=CC(=O)c5cc(O)c(O)cc5[C@]4(C)CC[C@@]3(C)[C@@H]2C1,Potency,[3],inactive
C=C(CO)C(=O)O[C@H]1C/C(C)=C/CC/C(CO)=C/[C@H]2OC(=O)C(=C)[C@H]12,Potency,[3],inactive
C=CC(C)(O)CC/C=C(\C)C(=O)O[C@H]1[C@H](O)[C@@H](CO)O[C@@H](OC(=O)[C@]23CCC(C)(C)CC2C2=CCC4[C@@]5(C)CC[C@H](O[C@@H]6O[C@H](CO[C@@H]7OC[C@H](O)[C@H](O)[C@H]7O[C@@H]7OC[C@@H](O)[C@H](O)[C@H]7O)[C@@H](O)[C@H](O)[C@H]6O)C(C)(C)C5CC[C@@]4(C)[C@]2(C)CC3)[C@@H]1OC1OC(C)C(O[C@@H]2OC[C@@H](O)[C@H](O[C@@H]3OC[C@@H](O)[C@H](O)[C@H]3O)[C@H]2O)C(O)C1O (stereo partly specified),"activity change, negative = viability loss",[3],-17.9% [at 9.23 µM] (inactive)
C=C1[C@@H]2CC[C@@]3(C)[C@H](c4ccoc4)OC(=O)C[C@]13O[C@H]1CC(=O)C(C)(C)[C@H](C(OC(C)=O)C(=O)OC)[C@]12C (stereo partly specified),Potency,[3],inactive
same,Potency,[4],inactive
